We go through eleven compounds from PubChem BioAssay (EPA / NIEHS).

Several values for one entry are separate records, joined by “and”; a condition that tells them apart may be missing. Equal values may be shown once. Some structures have more than one record in an assay (separate samples or runs), and their calls can disagree. Activity calls are given as the source filed them. How the source made its calls: active means hit-call score of the fitted dose curve at least 0.9, where 1 is the maximum; inactive means score below 0.9.

Conditions in all cases: mRNA level, 48 h; actives raise or lower the signal
Read-out in one assay: BCL2L11 (gene 10018)
The experiment in a line: LTEA_HepaRG_BCL2L11: Life Technologies and Expression Analysis (LTEA) Assay for Bcl-2 (BCL2L11) gene using HepaRG (AID 2283473). An outline of the steps: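 Cells were plated, cultured 48 h, switched to serum-free induction medium, then dosed in duplicate for 48 h at eight half-log concentrations up to 100 uM. Lysates underwent RNA isolation and TaqMan qRT-PCR; gain or loss versus DMSO was fitted.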

Read-out in assay [1]: Apolipoprotein A-V (APOA5) gene, APOA5 (gene 116519)
The experiment in a line: LTEA_HepaRG_APOA5: Life Technologies and Expression Analysis (LTEA) Assay for Apolipoprotein A-V (APOA5) gene using HepaRG (AID 2283474). The essentials: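 Human liver HepaRG cells are treated 48 h with test chemicals (100 uM top, half-log dilutions, 0.5% DMSO). APOA5 mRNA induction or loss is measured by qRT-PCR relative to vehicle.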

Read-out in assay [2]: Bcl-2 (BID) gene, BID (gene 637)
The experiment in a line: LTEA_HepaRG_BID: Life Technologies and Expression Analysis (LTEA) Assay for Bcl-2 (BID) gene using HepaRG (AID 2283476). An outline of the steps:
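Assay used HepaRG hepatic cells treated 48 h in serum-free medium with half-log dilutions from 100 uM. Endpoint: BID mRNA, qRT-PCR, normalized to ACTB/GAPDH/POLR2A.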

Read-out in a further assay: Caspase-3 (Homo sapiens) (UniProt P42574)
The experiment in a line: LTEA_HepaRG_CASP3: Life Technologies and Expression Analysis (LTEA) Assay for cysteine-aspartic acid protease (CASP3) using HepaRG (AID 2283477). An outline of the steps:
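In HepaRG liver cells dosed for 48 h at up to 100 uM (eight-point, duplicate), CASP3 expression changes are scored by qRT-PCR. Activity is fitted in both directions with 0.5% DMSO as baseline.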

Read-out in assay [3]: Cytochrome P450 (CYP24A1), CYP24A1 (gene 1591)
The experiment in a line: LTEA_HepaRG_CYP24A1: Life Technologies and Expression Analysis (LTEA) Assay for Cytochrome P450 (CYP24A1) using HepaRG (AID 2283478). The essentials:
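Human liver HepaRG cultures receive each chemical for 48 h across an eight-point half-log series topping at 100 uM in 0.5% DMSO. Induction or suppression of CYP24A1 mRNA is scored relative to vehicle after housekeeping-gene normalization.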

Read-out in assay [4]: Cytochrome P450 (CYP1A2), CYP1A2 (gene 1544)
The experiment in a line: LTEA_HepaRG_CYP1A2: Life Technologies and Expression Analysis (LTEA) Assay for Cytochrome P450 (CYP1A2) using HepaRG (AID 2283479).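 On AC50: TaqMan qRT-PCR transcript level normalized to ACTB GAPDH and POLR2A.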 An outline of the steps: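 Assesses CYP1A2 mRNA in human HepaRG liver cells after 48 h chemical exposure at up to 100 uM. Values come from qRT-PCR with bidirectional curve fitting relative to DMSO.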

Read-out in assay [5]: cysteine-aspartic acid protease (CASP8), CASP8 (gene 841)
The experiment in a line: LTEA_HepaRG_CASP8: Life Technologies and Expression Analysis (LTEA) Assay for cysteine-aspartic acid protease (CASP8) using HepaRG (AID 2283480). An outline of the steps:
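qRT-PCR readout of CASP8 mRNA, normalized to three housekeeping genes, after 48 h chemical exposure of HepaRG cells; 8-point half-log series, top 100 uM, 0.5% DMSO vehicle. Bidirectional curve fitting against DMSO baseline.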

Read-out in assay [6]: Cytochrome P450 (CYP2B6), CYP2B6 (gene 1555)
The assay is described as follows: LTEA_HepaRG_CYP2B6: Life Technologies and Expression Analysis (LTEA) Assay for Cytochrome P450 (CYP2B6) using HepaRG (AID 2283481). The essentials: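 Using 48 h treatment of HepaRG cells in serum-free induction medium, concentrations spanned half-log steps from 100 uM in 0.5% DMSO vehicle. CYP2B6 mRNA induction or loss is scored by qRT-PCR against DMSO.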

Read-out in assay [7]: Alpha-fetoprotein (AFP) gene, AFP (gene 174)
The assay is described as follows: LTEA_HepaRG_AFP: Life Technologies and Expression Analysis (LTEA) Assay for Alpha-fetoprotein (AFP) gene using HepaRG (AID 2283472).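 On AC50: AFP transcript by TaqMan qRT-PCR normalized to ACTB GAPDH and POLR2A.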 The essentials: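 Measures AFP mRNA change in HepaRG after 48 h chemical exposure (8 half-log concentrations, highest 100 uM, 0.5% DMSO). Fold change relative to DMSO, fitted in both directions.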

Read-out in assay [8]: Apoptosis regulator Bcl-2 (Homo sapiens) (UniProt P10415)
The experiment in a line: LTEA_HepaRG_BCL2: Life Technologies and Expression Analysis (LTEA) Assay for Bcl-2 gene using HepaRG (AID 2283475).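 Further: BCL2 transcript by TaqMan qRT-PCR normalised to ACTB GAPDH and POLR2A.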 The essentials:
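Each chemical was tested in duplicate on HepaRG cultures held in serum-free induction medium for 48 h, highest concentration 100 uM with half-log dilutions. Transcript levels came from multiplexed qRT-PCR, normalised to housekeeping genes; activity was scored in either direction relative to DMSO.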

Chain of Apoptosis regulator Bcl-2 (Homo sapiens) (P10415 whole entry, looked up): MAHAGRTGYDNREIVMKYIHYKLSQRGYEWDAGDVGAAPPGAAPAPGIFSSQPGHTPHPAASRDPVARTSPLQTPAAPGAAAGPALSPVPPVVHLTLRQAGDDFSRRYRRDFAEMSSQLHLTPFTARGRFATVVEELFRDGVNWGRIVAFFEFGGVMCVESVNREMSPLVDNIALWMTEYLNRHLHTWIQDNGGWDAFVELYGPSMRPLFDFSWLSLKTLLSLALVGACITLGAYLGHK
Chain of Caspase-3 (Homo sapiens) (P42574 whole entry, looked up): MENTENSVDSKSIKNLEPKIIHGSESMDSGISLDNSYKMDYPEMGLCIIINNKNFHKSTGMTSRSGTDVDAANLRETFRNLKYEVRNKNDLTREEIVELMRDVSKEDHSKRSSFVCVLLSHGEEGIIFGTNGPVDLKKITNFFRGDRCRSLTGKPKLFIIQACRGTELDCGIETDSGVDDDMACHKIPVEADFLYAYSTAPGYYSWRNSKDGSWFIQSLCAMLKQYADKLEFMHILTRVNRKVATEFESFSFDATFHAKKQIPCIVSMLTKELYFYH

On to `CC(C)(C)C(O)C(Oc1ccc(Cl)cc1)n1cncn1` (stereo not drawn), for which the call (with BCL2L11 (gene 10018); in assay [1]; in assay [2]; with Caspase-3 (Homo sapiens); in [3]; in assay [5]) was inactive. The AC50 in assay [1] was 50 µM (active); in [4], 22.2 µM (active) and 36.8 µM (active) and 32.8 µM (active); in assay [6] it was 2.21 µM (active) and 3.37 µM (active) and 1.68 µM (active).
Consider `CCOC1Oc2ccc(OS(C)(=O)=O)cc2C1(C)C` (stereo not drawn), for which the AC50 was 72.3 µM (active) in [7], 77 µM (active) in assay [1], 73.3 µM (active) in assay [4] and 91.3 µM (active) in assay [6]. The result (with BCL2L11 (gene 10018); in assay [2]; with Caspase-3 (Homo sapiens); in assay [3]; in [5]) was inactive.
In the case of `CC(C)OC(=O)Nc1cccc(Cl)c1`, the compound was called inactive (with BCL2L11 (gene 10018); in [1]; in assay [8]; with Caspase-3 (Homo sapiens); in assay [3]; in assay [4]). The outcome in assay [5] was inactive. Also, the AC50 is 7.78 µM (active) in [2] and 50 µM (active) in [6].
On to `O=C(O)CCCOc1ccc(Cl)cc1Cl`, for which the call (with BCL2L11 (gene 10018); in [1]; in [8]; in assay [2]; with Caspase-3 (Homo sapiens); in assay [3]) was inactive. In assay [5], the compound was classed as inactive. For the same compound, the concentration at half-maximal activity (AC50) in assay [4] is 73.8 µM (active); in assay [6], 15.2 µM (active).
With `COP(=O)(OC)OC=C(Cl)Cl`, the compound was classed as inactive (in [7]; in the assay with BCL2L11 (gene 10018); in assay [1]; in assay [8]; in [2]; with Caspase-3 (Homo sapiens)). Also, the outcome in assay [3], in assay [4] and in [5] was inactive. Further, the AC50 in assay [6] is 6.48 µM (active).
Turning to `Oc1ccc(Cl)cc1Cc1ccccc1`, the result (with BCL2L11 (gene 10018); in assay [1]; in assay [2]; with Caspase-3 (Homo sapiens); in [3]; in assay [4]) was inactive. Besides, the result in assay [5] and in assay [6] was inactive. The AC50 in assay [1] was 79.8 µM (active).
As to `CC[C@H](C)[C@H]1O[C@]2(C=C[C@@H]1C)C[C@@H]1C[C@@H](C/C=C(\C)[C@@H](O[C@H]3C[C@H](OC)[C@@H](O[C@H]4C[C@H](OC)[C@@H](O)[C@H](C)O4)[C@H](C)O3)[C@@H](C)/C=C/C=C3\CO[C@@H]4[C@H](O)C(C)=C[C@@H](C(=O)O1)[C@]34O)O2` (tested in a mixture with another compound), the outcome (in assay [7]; in assay [2]; with Caspase-3 (Homo sapiens); in assay [3]; in [5]) was inactive. Moreover, the AC50 with BCL2L11 (gene 10018) is 10.7 µM (active); in assay [1], 13.6 µM (active); in [4], 10.9 µM (active); in [6] it was 11 µM (active).
As for `CNC(=O)Oc1cccc(N=CN(C)C)c1`, the result (with BCL2L11 (gene 10018); in [1]; in assay [2]; in the assay with Caspase-3 (Homo sapiens); in assay [3]; in assay [4]) was inactive. Besides, the compound was called inactive in [5] and in [6].
For `CNC(=O)CSP(=S)(OC)OC`, the call (with BCL2L11 (gene 10018); in assay [1]; in assay [2]; with Caspase-3 (Homo sapiens); in assay [3]; in [5]) was inactive. In addition, the AC50 in assay [4] was 16.2 µM (active); in assay [6], 23.1 µM (active).
Regarding `CC1(c2ccc(Oc3ccccc3)cc2)OC(=O)N(Nc2ccccc2)C1=O` (stereo not drawn), the AC50 is 9.81 µM (active) in assay [7]; 11.7 µM (active) with BCL2L11 (gene 10018); 28.3 µM (active) in assay [1]; 50.2 µM (active) in assay [4]; 11.7 µM (active) in assay [5]; 8.83 µM (active) in [6]. The call (in [2]; with Caspase-3 (Homo sapiens); in assay [3]) was inactive.
For `COc1nn(CSP(=S)(OC)OC)c(=O)s1`, the compound was called inactive (in assay [7]; in the assay with BCL2L11 (gene 10018); in assay [1]; in assay [2]; in the assay with Caspase-3 (Homo sapiens); in assay [3]). Also, in assay [5], the result was inactive. The AC50 in [4] was 12.1 µM (active); in assay [6], 4.94 µM (active).
